Drawing on PubChem BioAssay (NCI), this text covers growth for 26 compounds.

What all share (assay): NCI-60 one-dose screen, 48 h (100 = growth as untreated, 0 = no growth, -100 = all killed)
Conditions in all cases: 10 µM unless noted

Assay [1] has as its system HCT-15 colon.
The test system of assay [2] is HT29 colon.
The test system of assay [3] is SNB-75 CNS.
The test system of assay [4] is SNB-19 CNS.
The test system of assay [5] is U251 CNS.
In assay [6] the test system is PC-3 prostate.
Assay [7] relates to SK-MEL-5 melanoma.
Assay [8] concerns UACC-62 melanoma.
Assay [9] relates to LOX IMVI melanoma.
In assay [10] the test system is SK-MEL-28 melanoma.

About 83,000 compounds went through this panel and 20% of them were active in at least one assay; those are over-represented in the sample as a whole.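 Step 1: grow cells in 96-well plates. Step 2: add test compound at a single concentration. Step 3: incubate 48 h. Step 4: record percent growth.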 Values without a mark were called inactive. Active and inactive are the calls of the source. How the source made its calls: active means growth percent below 10; inactive means the rest.

On to `CNC(=O)CCN1CCN(CC/C=C2\c3ccccc3Sc3ccc(Cl)cc32)CC1`, for which the growth in assay [1] is 63.2%; in assay [2], 58.2%; in [3], 74.3%; in assay [4], 98.6%; in [5], 77.8%; in assay [6], 8.82% (active). Besides, the growth in assay [7] was 79.6%; in [8], 60.4%; in assay [9] it was 72%; in assay [10] it was -51.5% (active).

Regarding `C=C(C)[C@@H]1CC[C@]2(C(=O)NC3CCCCC3)CC[C@]3(C)[C@H](CC[C@@H]4[C@@]5(C)CCCNC(C)(C)[C@@H]5CC[C@]43C)[C@@H]12`, the growth in assay [1] was -26.8% (active); in assay [2], 2.51% (active); in assay [3] it was 93.9%; in assay [4], 84.3%; in assay [5], 14.9%; in assay [6], 49.7%. For the same compound, the growth is 6.77% (active) in assay [7], 11.7% in [8], -91.8% (active) in assay [9] and 56.6% in assay [10].

As to `Cc1ccc(NCCN(C)C)c2c(=O)c3ccccc3sc12`, the growth in assay [1] is 6.89% (active); in assay [2] it was -38.3% (active); in assay [3], 41.2%; in [4], 20.2%; in [5] it was 10.8%; in [6], 36.2%. Further, the growth is -73.6% (active) in assay [7], -5.6% (active) in assay [8], -41.6% (active) in [9] and 2.84% (active) in assay [10].

Consider `Cc1cc[c-]cc1.Fc1c[c-]c(-c2ccccn2)c(F)c1.[Pt+2].c1ccc(P(C[PH+](c2ccccc2)c2ccccc2)c2ccccc2)cc1`, for which the growth in [1] is 47%; in assay [2] it was 16.9%; in [3] it was 4.48% (active); in [4], 17.5%; in [5] it was 12.9%; in [6] it was 11.2%. Also, the growth in [7] is -94.9% (active); in assay [8], 9.82% (active); in assay [9] it was 18.5%; in assay [10] it was 36.4%.

With `CC(C)CCC[C@@H](C)[C@H]1CC[C@H]2[C@@H](Nc3ccc(O)cc3)CCC[C@]12C`, the growth in assay [1] was 70.8%; in [2], 89.5%; in [3] it was 75.8%; in assay [4], 111%; in [5], 91.8%; in assay [6] it was 33.5%. For the same compound, the growth in assay [7] is 97.9%; in [8] it was 76.5%; in [9] it was 34.7%; in [10], 97.9%.

With `Cc1cc(C(=O)c2ccccc2)c(C)c2c1[nH]c1ccc(Cl)cc12`, the growth in [1] is 7.78% (active); in assay [2], 5.31% (active); in [3], -10.1% (active); in assay [4], 52.3%; in assay [5], 20.8%; in assay [6] it was 23.8%. Besides, the growth is 2.39% (active) in assay [7], 54.9% in assay [8], 10.2% in [9] and 59.1% in assay [10].

Consider `O=C1/C(=C/c2ccc(F)cc2)C=C(c2ccccc2)N1CCc1ccccc1`, for which the growth in [1] is 77.9%; in assay [2], 63.2%; in [3] it was -10.5% (active); in [4] it was 45.1%; in [5], 46.9%; in assay [6], 51.2%. Also, the growth was 73% in assay [7], 50.1% in [8], 70.7% in [9] and 72.6% in assay [10].

`COc1cc(C2NC(=O)c3ccccc3N2)ccc1OCCCCCOc1c(OC)cc(C2=NOC(c3cc(OC)c(OC)c(OC)c3)C2)cc1OC` (stereo not given): the growth in assay [1] was 73%; in [2] it was 94.2%; in [3], 101%; in assay [4] it was 80.2%; in [5], 84.2%; in assay [6], 36.8%. For the same compound, the growth in assay [7] is -2.4% (active); in assay [8], 53.3%; in assay [9], 61%; in assay [10], 69.4%.

As for `O=C(/C=C/c1cccc(O)c1)c1cccc(-n2cc(-c3ccc4ccccc4c3)[nH]c2=O)c1`, the growth in assay [1] was 2.35% (active); in assay [2], -72.7% (active); in [3] it was 4.8% (active); in assay [4], -43.2% (active); in assay [5], -86.6% (active); in [6], 5.01% (active). For the same compound, the growth in assay [7] was -2.25% (active); in assay [8] it was 11.4%; in assay [9], -78.2% (active); in [10] it was 42.9%.

Take `Cc1c(O)cc(-c2cnc(N/N=C\c3ccc(Cl)cc3)s2)c(O)c1C`: the growth in assay [1] is 85%; in [2], 101%; in [3], 94.2%; in [4] it was 97%; in assay [5], 89.9%; in [6] it was 66.4%. Moreover, the growth in assay [7] is 79.8%; in assay [8], 81.6%; in assay [9], 62.2%; in [10], 94.4%.

As for `COc1cc(C2CC(c3ccc(Nc4ccnc5cc(Cl)ccc45)cc3)=NN2C=O)cc(OC)c1OC` (stereo not given), the growth is 48.8% in assay [1]; -37.3% (active) in assay [2]; 75.7% in assay [3]; 82% in assay [4]; 44.6% in [5]; 80.6% in assay [6]. Moreover, the growth in assay [7] is 37.3%; in assay [8] it was 46.3%; in assay [9], 0.138% (active); in assay [10], 22.4%.

On to `O=C1C=C[C@]2(C[C@@H](c3cccc(C(F)(F)F)c3)O[C@@H](c3cccc(C(F)(F)F)c3)O2)O1`, for which the growth was -33.8% (active) in [1]; -24.2% (active) in assay [2]; 57.9% in assay [3]; 33.2% in assay [4]; 28.6% in [5]; 7.18% (active) in assay [6]. The growth was -58.2% (active) in assay [7], -38.6% (active) in [8], -84.6% (active) in assay [9] and 48.6% in [10].

Regarding `Clc1cccc(Cl)c1/C=C/c1cc(/C=C/c2c(Cl)cccc2Cl)[nH]n1`, the growth in assay [1] was 27.7%; in [2], 10.7%; in assay [3], 11%; in [4], 25.9%; in [5], 20.3%; in assay [6], 30.8%. In addition, the growth in assay [7] is 22.9%; in assay [8], 38.8%; in assay [9], 46.3%; in [10], 46.2%.

On to `O=C(CSc1nccc(Nc2ccc(S(=O)(=O)Nc3nccs3)cc2)n1)c1ccc(F)cc1`, for which the growth in [1] was 98.1%; in assay [2], 106%; in assay [3], 94%; in assay [4] it was 100%; in assay [5], 102%; in assay [6], 96.1%. Besides, the growth was 98.7% in assay [7], 94.5% in assay [8], 97.5% in [9] and 106% in assay [10].

Consider `COc1ccc(-c2nc(SC(C)C)nc(NNC(N)=S)c2C#N)cc1`, for which the growth is 23.6% in assay [1]; 85% in assay [2]; 32.3% in assay [3]; 38% in assay [4]; 52.8% in [5]; 55.6% in assay [6]. The growth is 28.9% in assay [7], 22.2% in assay [8], 40.2% in [9] and 58.7% in assay [10].

In the case of `CCCCCCCCn1ccc2cc(NC(=O)Cn3cc(CN4CCCC4)nn3)ccc21`, the growth in assay [1] is -45.6% (active); in [2], -57.8% (active); in assay [3] it was 96.6%; in [4] it was 0.775% (active); in assay [5], -35.5% (active); in assay [6], 64.9%. Besides, the growth is 30.7% in assay [7], -82.1% (active) in assay [8], -85.1% (active) in assay [9] and -70.9% (active) in assay [10].

Turning to `NS(=O)(=O)c1cnccc1Sc1ccncc1S(N)(=O)=O`, the growth was 102% in assay [1]; 113% in assay [2]; 96.6% in assay [3]; 105% in assay [4]; 107% in assay [5]; 94.9% in assay [6]. For the same compound, the growth is 105% in assay [7], 99.4% in assay [8], 101% in [9] and 117% in [10].

On to `COc1cc(/C=N/Nc2ncc(-c3cc4cc5c(cc4o3)OCO5)s2)cc(OC)c1OC`, for which the growth in [1] was 35.7%; in assay [2], 56.2%; in assay [3], 72.4%; in [4], 76.1%; in [5], 68.1%; in assay [6], 21.5%. The growth in assay [7] is 4.87% (active); in [8], 33.7%; in assay [9] it was 36.1%; in assay [10], 60.7%.

Turning to `CC1(C)CC[C@]2(C(=O)N3CCOCC3)CC[C@]3(C)C(=CC[C@@H]4[C@@]5(C)CC[C@H](OC(=O)c6cccnc6)C(C)(C)[C@@H]5CC[C@]43C)[C@@H]2C1`, the growth in [1] is 49.4%; in assay [2], 42.3%; in [3] it was 67.7%; in assay [4] it was 67.5%; in assay [5] it was 53.2%; in assay [6], 38.9%. The growth in [7] was 54.3%; in assay [8], 35.7%; in [9], 28%; in assay [10], 66.1%.

Consider `Cc1ccc2nc(C)c(-c3nnc(SCc4ccc(C#N)cc4)o3)n2c1`, for which the growth is 79.6% in assay [1]; 115% in assay [2]; 77.7% in assay [3]; 90.7% in assay [4]; 95.3% in [5]; 109% in [6]. Moreover, the growth is 92.9% in assay [7], 74.4% in [8], 93.2% in assay [9] and 100% in assay [10].

As to `CCc1c2c(nc3ccc(OC(=O)NCc4ccc(B5OC(C)(C)C(C)(C)O5)cc4)cc13)-c1cc3c(c(=O)n1C2)COC(=O)[C@]3(O)CC`, the growth in assay [1] was 10.4%; in assay [2] it was 25.2%; in assay [3] it was -22.1% (active); in [4] it was 1.93% (active); in assay [5] it was -33.3% (active); in assay [6], 14.7%. Also, the growth is -87.4% (active) in assay [7], -80.5% (active) in [8], -71.6% (active) in assay [9] and 3.27% (active) in assay [10].

For the compound `Nc1nc(N)c2c(n1)NC(c1ccccc1)C1CCc3ccccc3C1=N2` (stereo not given), the growth in assay [1] was 39%; in assay [2] it was 27.9%; in [3] it was 54.7%; in assay [4], 67.2%; in assay [5] it was 37.1%; in assay [6], 40.8%. The growth in assay [7] is -23.3% (active); in [8], 49.3%; in assay [9], 44.5%; in assay [10], 76.4%.

For `CCC1(C2CCCC2)NC(=O)NC1=O` (stereo not given), the growth is 92.3% in assay [1]; 94.6% in assay [2]; 93.9% in assay [3]; 98.5% in assay [4]; 106% in assay [5]; 101% in assay [6]. Moreover, the growth in [7] was 101%; in [8], 99.7%; in assay [9] it was 79.7%; in [10] it was 98.4%.

For the compound `C=CC(=O)Nc1cccc(Oc2nccc(Nc3nnc(C4CC4)s3)n2)c1`, the growth in assay [1] was 91.5%; in assay [2], 96.8%; in [3], 71.4%; in assay [4] it was 82.7%; in assay [5] it was 94.1%; in [6], 91.7%. Also, the growth is 89.5% in assay [7], 95.6% in [8], 89.6% in [9] and 98.8% in assay [10].

On to `N#Cc1c(-c2cccc(Cl)c2)cc(-c2cccc(F)c2)[nH]c1=O`, for which the growth in assay [1] is 90.2%; in assay [2], 107%; in assay [3] it was 85.8%; in assay [4], 91.1%; in [5], 86.7%; in assay [6], 85.3%. For the same compound, the growth in [7] was 89.4%; in [8], 76.8%; in assay [9], 89.6%; in assay [10] it was 97.9%.

Take `COc1cccc(C(=O)NCCCNc2cc(-c3cn(-c4ccccc4)nc3-c3cccc(OC)c3)ccn2)c1`: the growth was 35.5% in assay [1]; 27.7% in assay [2]; 63.5% in assay [3]; 65% in assay [4]; 39.7% in assay [5]; 27.4% in assay [6]. Moreover, the growth in assay [7] was 9.17% (active); in assay [8], 26.2%; in [9] it was 51.8%; in [10], 65.7%.
